The target in test [1] is Tyrosine-protein kinase SYK (Homo sapiens) (UniProt P43405). The following applies: at 1 µM.
In test [2] the target is T1, Tyrosine-protein kinase Tec (Homo sapiens) (UniProt P42680).
T1 sequence (whole entry): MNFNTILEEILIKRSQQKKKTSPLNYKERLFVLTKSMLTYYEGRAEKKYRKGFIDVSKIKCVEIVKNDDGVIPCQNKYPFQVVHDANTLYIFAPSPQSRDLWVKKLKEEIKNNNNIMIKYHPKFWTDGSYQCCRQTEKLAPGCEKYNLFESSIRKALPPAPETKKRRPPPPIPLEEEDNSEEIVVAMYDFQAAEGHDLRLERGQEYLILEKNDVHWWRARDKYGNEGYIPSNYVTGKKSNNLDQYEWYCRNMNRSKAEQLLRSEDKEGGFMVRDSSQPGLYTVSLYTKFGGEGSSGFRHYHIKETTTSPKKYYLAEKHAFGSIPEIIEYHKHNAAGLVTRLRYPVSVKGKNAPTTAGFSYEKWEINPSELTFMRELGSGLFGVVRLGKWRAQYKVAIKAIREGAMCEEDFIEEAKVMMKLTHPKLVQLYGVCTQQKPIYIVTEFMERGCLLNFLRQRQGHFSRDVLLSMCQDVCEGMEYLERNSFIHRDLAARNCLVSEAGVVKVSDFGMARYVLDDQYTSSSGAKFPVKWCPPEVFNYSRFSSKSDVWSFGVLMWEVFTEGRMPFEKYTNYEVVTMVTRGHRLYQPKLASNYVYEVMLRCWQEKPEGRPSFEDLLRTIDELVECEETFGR
The note with it: at 0.1 µM.

Test [3] concerns the target T1, Tyrosine-protein kinase Tec (Homo sapiens). The note with it: at 1 µM.
Test [4] deals with Angiopoietin-1 receptor (Homo sapiens) (UniProt Q02763). The note with it: at 0.1 µM.
For test [5] the target is unchanged. The following applies: at 1 µM.
Test [6] deals with T2, Non-receptor tyrosine-protein kinase TNK1 (Homo sapiens) (UniProt Q13470).
T2 sequence (whole entry): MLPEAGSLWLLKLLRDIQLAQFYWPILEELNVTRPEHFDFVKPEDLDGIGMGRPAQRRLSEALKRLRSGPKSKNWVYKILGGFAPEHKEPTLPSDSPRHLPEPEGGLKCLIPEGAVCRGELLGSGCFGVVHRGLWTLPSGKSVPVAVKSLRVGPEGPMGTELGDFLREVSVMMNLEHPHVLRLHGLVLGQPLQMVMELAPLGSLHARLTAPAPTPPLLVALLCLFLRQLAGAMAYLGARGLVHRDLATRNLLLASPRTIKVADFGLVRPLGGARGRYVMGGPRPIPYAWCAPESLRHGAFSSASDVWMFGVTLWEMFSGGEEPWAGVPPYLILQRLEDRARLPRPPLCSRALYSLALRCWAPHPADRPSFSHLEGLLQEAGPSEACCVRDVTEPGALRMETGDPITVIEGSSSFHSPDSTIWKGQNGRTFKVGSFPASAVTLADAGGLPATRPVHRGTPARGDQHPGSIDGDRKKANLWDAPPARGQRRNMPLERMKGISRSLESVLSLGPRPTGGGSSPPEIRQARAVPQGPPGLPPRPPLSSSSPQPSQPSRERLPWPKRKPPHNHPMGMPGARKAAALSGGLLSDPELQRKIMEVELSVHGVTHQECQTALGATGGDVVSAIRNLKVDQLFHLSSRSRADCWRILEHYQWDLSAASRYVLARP
The note with it: at 0.1 µM.

The target in test [7] is T2, Non-receptor tyrosine-protein kinase TNK1 (Homo sapiens). The following applies: at 1 µM.
For test [8], the target named is Activated CDC42 kinase 1 (Homo sapiens) (UniProt Q07912). The following applies: at 0.1 µM.
For test [9] the target is unchanged. The note with it: at 1 µM.
Test [10] deals with High affinity nerve growth factor receptor (Homo sapiens) (UniProt P04629). The following applies: at 0.1 µM.
Test [11] shares this target. The following applies: at 1 µM.
The target of test [12] is BDNF/NT-3 growth factors receptor (Homo sapiens) (UniProt Q16620). The note with it: at 0.1 µM.
The target is the same in test [13]. The note with it: at 1 µM.
In test [14] the target is NT-3 growth factor receptor (Homo sapiens) (UniProt Q16288). The following applies: at 0.1 µM.
Test [15] has the same target. The following applies: at 1 µM.
In test [16] the target is T3, Tyrosine-protein kinase TXK (Homo sapiens) (UniProt P42681).
T3 sequence (whole entry): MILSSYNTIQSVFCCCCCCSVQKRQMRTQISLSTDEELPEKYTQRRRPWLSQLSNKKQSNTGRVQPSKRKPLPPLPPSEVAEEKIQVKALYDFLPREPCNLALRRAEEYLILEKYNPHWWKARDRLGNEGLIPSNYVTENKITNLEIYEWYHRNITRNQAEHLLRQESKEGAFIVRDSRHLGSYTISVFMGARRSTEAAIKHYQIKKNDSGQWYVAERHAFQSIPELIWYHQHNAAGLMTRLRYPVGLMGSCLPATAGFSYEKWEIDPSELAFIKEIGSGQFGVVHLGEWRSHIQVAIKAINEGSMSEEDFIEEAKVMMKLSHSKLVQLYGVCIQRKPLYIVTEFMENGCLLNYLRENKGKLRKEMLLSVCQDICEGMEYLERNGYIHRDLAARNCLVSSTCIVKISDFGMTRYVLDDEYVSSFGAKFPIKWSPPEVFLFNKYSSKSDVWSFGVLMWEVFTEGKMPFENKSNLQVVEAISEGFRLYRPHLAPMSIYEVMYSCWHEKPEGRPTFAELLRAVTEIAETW
The note with it: at 0.1 µM.

In test [17] the target is T3, Tyrosine-protein kinase TXK (Homo sapiens). The note with it: at 1 µM.
The target in test [18] is Non-receptor tyrosine-protein kinase TYK2 (Homo sapiens) (UniProt P29597). The note with it: at 0.1 µM.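 Note: each value is a mean of the inhibition readings.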
The target of test [19] is T4, Dual specificity protein kinase TTK (Homo sapiens) (UniProt P33981).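 Note: reported figures are mean TTK inhibition at 1 µM.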
T4 sequence (whole entry): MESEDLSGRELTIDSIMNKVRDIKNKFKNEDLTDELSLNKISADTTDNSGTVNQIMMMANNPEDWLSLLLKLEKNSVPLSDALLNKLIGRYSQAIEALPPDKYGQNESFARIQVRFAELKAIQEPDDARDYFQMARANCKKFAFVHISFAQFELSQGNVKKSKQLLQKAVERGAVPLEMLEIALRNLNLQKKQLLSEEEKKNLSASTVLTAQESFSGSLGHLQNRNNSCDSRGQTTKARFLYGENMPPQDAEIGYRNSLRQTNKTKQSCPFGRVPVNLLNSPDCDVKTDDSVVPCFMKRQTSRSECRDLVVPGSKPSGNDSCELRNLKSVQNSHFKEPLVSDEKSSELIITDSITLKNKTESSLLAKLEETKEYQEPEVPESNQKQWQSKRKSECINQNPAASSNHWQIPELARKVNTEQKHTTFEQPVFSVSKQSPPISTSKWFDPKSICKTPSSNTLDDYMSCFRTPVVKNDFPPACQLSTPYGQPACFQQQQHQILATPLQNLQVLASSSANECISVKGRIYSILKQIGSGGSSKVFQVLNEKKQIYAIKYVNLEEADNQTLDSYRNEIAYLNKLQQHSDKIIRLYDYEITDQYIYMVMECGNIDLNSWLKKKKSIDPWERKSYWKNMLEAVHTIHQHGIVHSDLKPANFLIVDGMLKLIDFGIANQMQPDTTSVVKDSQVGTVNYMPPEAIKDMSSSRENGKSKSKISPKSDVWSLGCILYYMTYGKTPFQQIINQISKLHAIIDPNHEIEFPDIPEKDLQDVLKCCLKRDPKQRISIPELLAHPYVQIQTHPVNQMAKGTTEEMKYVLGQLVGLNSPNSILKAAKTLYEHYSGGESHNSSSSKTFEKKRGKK
The note with it: at 1 µM.

For test [20], the target named is T5, Aurora kinase A (Homo sapiens) (UniProt O14965).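 Note: each reported value is a mean percent inhibition of Aurora-A.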
T5 sequence (whole entry): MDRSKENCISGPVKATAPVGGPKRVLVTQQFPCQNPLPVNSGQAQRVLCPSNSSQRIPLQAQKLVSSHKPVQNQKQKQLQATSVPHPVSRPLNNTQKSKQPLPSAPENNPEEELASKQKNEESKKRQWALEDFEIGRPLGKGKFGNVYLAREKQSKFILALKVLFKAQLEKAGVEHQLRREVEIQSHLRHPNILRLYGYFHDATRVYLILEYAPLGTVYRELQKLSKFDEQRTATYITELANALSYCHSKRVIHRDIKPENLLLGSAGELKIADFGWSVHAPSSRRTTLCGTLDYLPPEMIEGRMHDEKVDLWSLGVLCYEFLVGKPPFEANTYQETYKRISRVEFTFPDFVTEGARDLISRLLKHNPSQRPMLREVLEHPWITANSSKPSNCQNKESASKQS
The following applies: at 0.1 µM.

3 compounds from ChEMBL document CHEMBL1961873, “Compounds: GSK PKIS; Assays: Nanosyn kinase panel” (2012) can be followed below.

The inhibition is the relative decrease from the control value, in per cent.

Sequence of NT-3 growth factor receptor (Homo sapiens) (Q16288 32-839 limits assumed): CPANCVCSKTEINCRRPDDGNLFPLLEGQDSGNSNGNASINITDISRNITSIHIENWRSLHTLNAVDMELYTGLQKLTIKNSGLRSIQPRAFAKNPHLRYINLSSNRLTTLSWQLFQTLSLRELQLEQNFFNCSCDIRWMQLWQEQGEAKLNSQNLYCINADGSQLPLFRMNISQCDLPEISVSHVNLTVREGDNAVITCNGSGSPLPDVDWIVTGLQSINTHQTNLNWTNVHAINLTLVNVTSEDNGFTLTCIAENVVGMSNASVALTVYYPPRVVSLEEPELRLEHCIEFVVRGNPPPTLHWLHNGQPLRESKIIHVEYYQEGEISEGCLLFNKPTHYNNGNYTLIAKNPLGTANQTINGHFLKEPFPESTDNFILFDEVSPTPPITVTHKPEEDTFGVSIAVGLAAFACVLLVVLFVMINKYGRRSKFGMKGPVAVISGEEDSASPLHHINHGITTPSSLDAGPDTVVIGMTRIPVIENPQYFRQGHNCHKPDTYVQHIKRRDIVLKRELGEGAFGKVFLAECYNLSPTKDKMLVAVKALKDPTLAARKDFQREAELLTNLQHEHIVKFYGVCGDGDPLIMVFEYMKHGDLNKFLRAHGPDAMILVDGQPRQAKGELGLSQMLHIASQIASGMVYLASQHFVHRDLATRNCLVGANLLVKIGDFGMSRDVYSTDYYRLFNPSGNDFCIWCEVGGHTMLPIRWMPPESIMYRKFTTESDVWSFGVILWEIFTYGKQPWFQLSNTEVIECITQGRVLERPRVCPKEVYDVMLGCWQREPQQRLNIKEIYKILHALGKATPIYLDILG
Sequence of Angiopoietin-1 receptor (Homo sapiens) (Q02763 whole entry): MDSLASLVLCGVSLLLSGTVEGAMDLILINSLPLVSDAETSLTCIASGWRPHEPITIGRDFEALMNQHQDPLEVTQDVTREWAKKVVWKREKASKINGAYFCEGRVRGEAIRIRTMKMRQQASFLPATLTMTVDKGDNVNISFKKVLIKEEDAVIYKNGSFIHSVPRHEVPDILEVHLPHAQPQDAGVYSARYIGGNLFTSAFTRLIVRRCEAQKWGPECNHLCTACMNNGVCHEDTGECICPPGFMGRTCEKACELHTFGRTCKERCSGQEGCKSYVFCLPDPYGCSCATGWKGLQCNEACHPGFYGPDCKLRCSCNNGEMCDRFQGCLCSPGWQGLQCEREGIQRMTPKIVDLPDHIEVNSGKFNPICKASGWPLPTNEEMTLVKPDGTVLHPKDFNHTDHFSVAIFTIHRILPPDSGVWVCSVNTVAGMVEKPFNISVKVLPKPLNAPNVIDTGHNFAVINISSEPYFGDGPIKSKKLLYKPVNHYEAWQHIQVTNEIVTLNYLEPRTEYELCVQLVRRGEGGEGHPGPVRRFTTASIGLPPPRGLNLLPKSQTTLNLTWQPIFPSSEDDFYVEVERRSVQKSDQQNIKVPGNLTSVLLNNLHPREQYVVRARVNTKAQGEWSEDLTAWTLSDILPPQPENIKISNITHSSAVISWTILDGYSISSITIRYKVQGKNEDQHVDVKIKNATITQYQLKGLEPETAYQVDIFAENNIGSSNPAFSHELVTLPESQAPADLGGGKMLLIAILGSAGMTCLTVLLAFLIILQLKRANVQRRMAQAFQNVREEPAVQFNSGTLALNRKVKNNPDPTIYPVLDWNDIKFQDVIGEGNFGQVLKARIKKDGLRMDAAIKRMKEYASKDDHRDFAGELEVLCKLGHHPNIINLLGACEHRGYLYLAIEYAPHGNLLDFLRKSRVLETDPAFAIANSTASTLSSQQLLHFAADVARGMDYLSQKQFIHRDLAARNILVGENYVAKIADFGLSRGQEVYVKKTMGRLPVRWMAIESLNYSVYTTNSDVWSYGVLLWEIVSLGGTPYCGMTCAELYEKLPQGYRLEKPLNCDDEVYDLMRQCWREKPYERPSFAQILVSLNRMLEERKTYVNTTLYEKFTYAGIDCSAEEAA
Sequence of BDNF/NT-3 growth factors receptor (Homo sapiens) (Q16620 32-822 limits assumed): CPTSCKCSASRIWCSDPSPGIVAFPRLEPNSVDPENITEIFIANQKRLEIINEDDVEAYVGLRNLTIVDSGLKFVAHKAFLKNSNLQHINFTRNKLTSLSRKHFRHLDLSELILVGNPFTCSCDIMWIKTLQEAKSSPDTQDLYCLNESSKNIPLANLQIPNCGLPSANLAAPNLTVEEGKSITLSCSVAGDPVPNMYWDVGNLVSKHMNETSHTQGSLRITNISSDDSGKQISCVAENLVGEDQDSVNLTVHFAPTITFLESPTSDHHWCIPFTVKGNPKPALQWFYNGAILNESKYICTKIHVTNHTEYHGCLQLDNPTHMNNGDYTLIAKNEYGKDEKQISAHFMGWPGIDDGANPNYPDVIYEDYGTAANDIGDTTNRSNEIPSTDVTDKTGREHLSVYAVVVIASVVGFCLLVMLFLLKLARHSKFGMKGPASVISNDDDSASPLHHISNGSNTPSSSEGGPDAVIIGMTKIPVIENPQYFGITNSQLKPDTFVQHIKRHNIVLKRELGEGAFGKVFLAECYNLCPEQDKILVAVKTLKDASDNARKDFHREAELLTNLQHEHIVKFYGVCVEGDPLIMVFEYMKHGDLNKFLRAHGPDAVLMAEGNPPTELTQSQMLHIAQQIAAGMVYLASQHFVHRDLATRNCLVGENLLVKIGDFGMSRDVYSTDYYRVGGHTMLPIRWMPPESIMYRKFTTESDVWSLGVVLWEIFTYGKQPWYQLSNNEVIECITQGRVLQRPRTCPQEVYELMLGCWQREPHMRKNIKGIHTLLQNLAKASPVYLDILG
Sequence of Non-receptor tyrosine-protein kinase TYK2 (Homo sapiens) (P29597 whole entry): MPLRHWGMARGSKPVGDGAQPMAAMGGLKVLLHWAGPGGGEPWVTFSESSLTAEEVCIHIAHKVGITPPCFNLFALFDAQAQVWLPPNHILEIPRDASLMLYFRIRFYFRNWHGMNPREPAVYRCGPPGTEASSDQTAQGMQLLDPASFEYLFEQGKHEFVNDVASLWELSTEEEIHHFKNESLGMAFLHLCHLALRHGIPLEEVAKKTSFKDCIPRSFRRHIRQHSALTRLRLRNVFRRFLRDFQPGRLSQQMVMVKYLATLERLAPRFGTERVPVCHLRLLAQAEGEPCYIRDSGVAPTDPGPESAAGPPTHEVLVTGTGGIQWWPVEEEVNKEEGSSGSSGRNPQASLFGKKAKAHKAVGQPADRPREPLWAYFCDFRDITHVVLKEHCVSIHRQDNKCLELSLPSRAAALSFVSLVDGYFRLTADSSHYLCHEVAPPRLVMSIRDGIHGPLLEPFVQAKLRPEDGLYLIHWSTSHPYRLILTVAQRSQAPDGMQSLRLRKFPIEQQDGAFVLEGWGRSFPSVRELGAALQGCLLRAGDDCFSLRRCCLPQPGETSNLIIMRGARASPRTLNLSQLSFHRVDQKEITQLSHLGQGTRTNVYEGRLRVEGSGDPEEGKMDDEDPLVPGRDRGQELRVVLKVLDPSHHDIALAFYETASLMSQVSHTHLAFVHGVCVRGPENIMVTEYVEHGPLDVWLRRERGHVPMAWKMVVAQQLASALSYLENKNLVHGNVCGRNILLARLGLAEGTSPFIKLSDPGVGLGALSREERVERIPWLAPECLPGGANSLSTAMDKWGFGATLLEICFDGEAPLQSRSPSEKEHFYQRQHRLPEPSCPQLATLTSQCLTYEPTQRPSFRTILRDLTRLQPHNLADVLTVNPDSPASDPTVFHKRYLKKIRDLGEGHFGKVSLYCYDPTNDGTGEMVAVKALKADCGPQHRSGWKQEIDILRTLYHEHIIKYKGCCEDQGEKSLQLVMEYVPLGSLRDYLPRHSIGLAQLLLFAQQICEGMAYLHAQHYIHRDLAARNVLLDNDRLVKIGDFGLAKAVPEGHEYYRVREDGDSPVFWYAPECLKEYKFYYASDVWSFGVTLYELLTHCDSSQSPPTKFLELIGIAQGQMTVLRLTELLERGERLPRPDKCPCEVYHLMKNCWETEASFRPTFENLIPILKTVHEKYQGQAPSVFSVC
Sequence of High affinity nerve growth factor receptor (Homo sapiens) (P04629 33-796 limits assumed): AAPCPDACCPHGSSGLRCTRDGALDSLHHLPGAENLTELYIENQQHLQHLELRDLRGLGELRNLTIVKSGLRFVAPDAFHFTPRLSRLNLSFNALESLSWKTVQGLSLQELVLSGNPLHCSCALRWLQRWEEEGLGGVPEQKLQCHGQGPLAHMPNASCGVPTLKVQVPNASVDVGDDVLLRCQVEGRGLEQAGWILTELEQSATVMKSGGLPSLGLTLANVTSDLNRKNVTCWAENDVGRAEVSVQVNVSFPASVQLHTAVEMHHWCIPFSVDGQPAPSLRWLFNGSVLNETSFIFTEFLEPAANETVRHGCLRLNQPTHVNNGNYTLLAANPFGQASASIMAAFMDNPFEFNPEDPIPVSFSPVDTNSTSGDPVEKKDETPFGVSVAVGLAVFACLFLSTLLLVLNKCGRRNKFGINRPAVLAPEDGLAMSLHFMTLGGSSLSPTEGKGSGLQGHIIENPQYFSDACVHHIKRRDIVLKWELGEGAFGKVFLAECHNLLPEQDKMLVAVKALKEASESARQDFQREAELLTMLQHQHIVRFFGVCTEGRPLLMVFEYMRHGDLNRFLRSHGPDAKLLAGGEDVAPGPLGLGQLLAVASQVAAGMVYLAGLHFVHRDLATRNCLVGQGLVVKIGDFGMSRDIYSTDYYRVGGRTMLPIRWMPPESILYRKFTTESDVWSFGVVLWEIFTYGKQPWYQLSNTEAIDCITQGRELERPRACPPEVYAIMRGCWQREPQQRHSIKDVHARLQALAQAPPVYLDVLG

For the compound `NS(=O)(=O)c1ccc(N/C=C2\C(=O)Nc3ccc4ncsc4c32)cc1`, the inhibition in [1] was -8.48%; in test [2], 1.96%; in [3], 10.6%; in test [4], 0.38%; in test [5] it was 10.4%; in test [6], 6.89%. The inhibition in test [7] came to 37.8%; in test [8] it was 0.75%; in test [9], 1.83%; in [10] it was 9.04%; in test [11], 51.3%; in [12] it was 19.1%. Besides, the inhibition in test [13] is 65.9%; in test [14], 21.6%; in test [15], 66.9%; in test [16], -0.44%; in [17], 10.8%; in test [18], 1.37%. The figures for the inhibition in test [19] and in [20] were 62.4% and 30%, respectively.
For `CCn1c(-c2nonc2N)nc2c(C#CC(C)(C)O)nc(O[C@@H](CN)c3ccccc3)cc21`, the inhibition in [1] was 0.56%; in test [2], 0.79%; in test [3], 5.82%; in [4], 2.63%; in [5], 11.4%; in [6], -3.17%. The inhibition is -3.26% in [7]; -0.88% in test [8]; -1.74% in test [9]; -3.19% in [10]; 0.16% in test [11]; -1.86% in test [12]. The inhibition in test [13] is 1.16%; in test [14], -1.62%; in [15], 0.7%; in test [16], 2.06%; in test [17] it was 2.31%; in test [18], 2.96%. Further, the inhibition is 8.72% in test [19] and 0.22% in [20].
`Cc1cc(-c2ccco2)cc(C)c1/C=C/c1cncc(-c2nn[nH]n2)c1`: the inhibition in test [1] is -0.41%; in [2] it was -0.18%; in test [3], 4.27%; in test [4], 2.4%; in test [5], 5.27%; in [6], 14.2%. For the same compound, the inhibition was 75.2% in [7]; 0.58% in [8]; 3.5% in [9]; -2.1% in test [10]; -4.92% in test [11]; -0.9% in test [12]. For the same compound, the inhibition is 4.36% in [13]; -0.6% in [14]; 5.53% in [15]; -0.29% in test [16]; 4.01% in [17]; 0.06% in test [18]. Besides, the inhibition in test [19] came to 4.48%; in [20] it was 3.01%.
